# Measured values: PubChem BioAssay AID1445 (SRMLSC, 2008)
# The campaign covered roughly 220,000 compounds. About 910 (0.41%) were called active.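 The calls were made as follows: active = primary inhibition above the hit cutoff, then over 50% inhibition at one or more dose response concentrations (cut at about 23% in these data, passing the limit was not always enough); inconclusive = conflicting primary data, or primary hits not chosen for dose response; inactive = low primary inhibition, or under 50% at every dose.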 The sample as a whole holds a higher share of actives than the screen did. Potency and affinity values are given separately.
# Molecular target: Aminopeptidase N (Plasmodium falciparum (isolate 3D7)) (UniProt O96935)
# Sequence (O96935 whole entry, looked up): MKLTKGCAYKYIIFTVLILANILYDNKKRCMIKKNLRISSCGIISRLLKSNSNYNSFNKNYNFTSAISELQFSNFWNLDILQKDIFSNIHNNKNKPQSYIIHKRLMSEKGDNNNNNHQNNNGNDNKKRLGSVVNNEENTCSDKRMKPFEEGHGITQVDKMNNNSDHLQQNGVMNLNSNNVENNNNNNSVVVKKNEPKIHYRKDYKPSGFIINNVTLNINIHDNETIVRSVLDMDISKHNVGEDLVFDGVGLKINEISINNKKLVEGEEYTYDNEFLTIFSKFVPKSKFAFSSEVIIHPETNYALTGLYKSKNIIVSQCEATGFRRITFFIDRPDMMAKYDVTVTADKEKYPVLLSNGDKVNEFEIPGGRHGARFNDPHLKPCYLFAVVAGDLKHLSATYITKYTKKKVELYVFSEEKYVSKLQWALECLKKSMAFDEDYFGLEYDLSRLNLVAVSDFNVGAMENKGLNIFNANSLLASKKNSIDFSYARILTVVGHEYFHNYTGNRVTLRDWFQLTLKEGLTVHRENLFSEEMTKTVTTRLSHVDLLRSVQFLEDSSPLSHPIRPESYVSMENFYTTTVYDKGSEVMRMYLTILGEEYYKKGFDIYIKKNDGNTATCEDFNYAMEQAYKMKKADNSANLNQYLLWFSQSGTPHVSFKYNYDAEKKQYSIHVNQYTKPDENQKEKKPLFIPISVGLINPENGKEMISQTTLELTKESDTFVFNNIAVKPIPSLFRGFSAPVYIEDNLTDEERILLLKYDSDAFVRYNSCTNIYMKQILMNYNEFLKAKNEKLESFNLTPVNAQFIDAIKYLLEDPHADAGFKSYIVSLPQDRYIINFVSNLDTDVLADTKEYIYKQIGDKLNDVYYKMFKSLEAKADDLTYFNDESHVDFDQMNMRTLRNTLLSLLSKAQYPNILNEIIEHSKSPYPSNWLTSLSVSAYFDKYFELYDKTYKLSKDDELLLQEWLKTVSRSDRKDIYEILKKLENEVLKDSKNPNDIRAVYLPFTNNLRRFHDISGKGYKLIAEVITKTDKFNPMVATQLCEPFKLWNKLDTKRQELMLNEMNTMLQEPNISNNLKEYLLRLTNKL
# Test: P. falciparum M1AAP inhibitors, biochemical, fluorogenic H-Leu-NHMec substrate, 1536-well (AID 1445);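 also: plate controls were DMSO full reaction for no effect and no enzyme background for full effect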
# Conditions: recombinant M1AAP, H-Leu-NHMec fluorogenic kinetic assay; at 30 µM, active compounds read high unless noted
row,Structure (SMILES),inhibition
1,CCOc1ccc(C(=O)NC2CCN(C(=S)NCc3ccco3)CC2)cc1,11.3% (inactive)
2,Cc1ccc(/C=N/NC(=O)c2cccs2)cc1[N+](=O)[O-],5.44% (inactive)
3,O=C(CN1C(=O)S/C(=C\c2ccccc2)C1=O)NNC(=O)c1ccccc1O,6.38% (inactive)
4,O=C(CN1CCN(C(=O)c2cccc(F)c2)CC1)NC1CCCCC1,-4.11% (inactive)
5,O=C(O)CSCC(=O)Nc1ccc(-c2nc3ccccc3s2)cc1,7.28% (inactive)
6,O=C(c1cnn2ccccc12)N1CCN(C2CCCCC2)CC1,26.7% (active)
7,Cc1cc(=O)oc2cc(Oc3ccc(C(N)=O)cc3[N+](=O)[O-])ccc12,30% (inactive)
8,CC(C)CCNC(=O)NC(=O)COC(=O)C1=COCCO1,-7.85% (inactive)
9,COCc1cc(C)nc(OCC(=O)N/N=C/c2ccco2)c1C#N,9.71% (inactive)
10,COc1ccc(C(=O)C(/C=N/O)=N/Nc2ccc(F)cc2)cc1,4.27% (inactive)
11,CCNS(=O)(=O)c1ccc(CCC(=O)Nc2ccccc2)cc1,3.88% (inactive)
12,O=C(CO/N=C/c1c(Cl)cccc1Cl)NNC(=O)c1cccc(Cl)c1,0.37% (inactive)
13,CCn1c(SCC(=O)Nc2ccccc2C)nc2nc3c(cc2c1=O)COC(C)(C)C3,13.2% (inactive)
14,O=[n+]1c2c(n([O-])c3cc(Br)ccc31)CCC2,16.4% (inactive)
15,COC(=O)CSC1=C(C#N)C(c2ccc(F)cc2)CC(=O)N1 (centres undefined),-0.52% (inactive)
16,Cc1nn(-c2cc(N3CCCC3)ccc2[N+](=O)[O-])c(=O)c2ccccc12,8.6% (inactive)
17,COCCCNCCOCCOc1c(OC)cccc1OC,-5.39% (inactive)
18,Cc1nc(Cl)sc1C(=O)Nc1ccccc1,2.8% (inactive)
19,Oc1c(Br)cc2oc3c(c2c1CNCc1ccccc1)CCCC3,33.9% (active)
20,COc1ccccc1CCNS(=O)(=O)c1cn(C)c(=O)n(C)c1=O,-3.3% (inactive)
21,O=C(O)CN1C(=O)/C(=C\c2cn(CC(=O)N3CCOCC3)c3ccccc23)SC1=S,21.1% (inactive)
22,Cn1nnnc1Sc1ccc([N+](=O)[O-])cc1Cl,4.02% (inactive)
23,O=C(NCc1cccs1)C1CCN(S(=O)(=O)c2ccc3c(c2)OCCO3)CC1,23.4% (active)
24,COc1cccc2[nH]c3c(=O)n(CCCN4CCOCC4)cnc3c12,4.76% (inactive)

row,Structure (SMILES),inhibition
1,COc1cc(/C=C2\SC(c3ccc(C)cc3)=NC2=O)cc(OC)c1OC,-0.48% (inactive)
2,Cc1ccccc1C(=O)Nc1ccnc(-c2ccncc2)n1,-1.17% (inactive)
3,O=C(Cn1cc(C(F)(F)F)cc(Cl)c1=O)Nc1cc(S(=O)(=O)N2CCOCC2)ccc1Cl,7.22% (inactive)
4,O=S(=O)(c1ccc(F)cc1)N1CCN=C1SCc1cccnc1,0.03% (inactive)
5,COCCn1c(SCC#N)nnc1-c1ccc2c(c1)OCO2,-1.51% (inactive)
6,N#Cc1nc(Cc2cccc3ccccc23)oc1NCCCN1CCOCC1,6.12% (inactive)
7,CCO/C=C1/C(=O)N(c2ccc(OC)cc2)C(=O)c2ccccc21,4.8% (inactive)
8,CCn1c(O)c(N=NC(=O)Cn2ccc(C(F)(F)F)n2)c2ccccc21,5.05% (inactive)
9,CCC(C)NC(=O)COC(=O)c1csc2c1CCCC2 (centres undefined),7.63% (inactive)
10,Cc1cccc(NC(=O)CC2SC(=O)N(c3ccccc3)C2=O)c1 (centres undefined),0.32% (inactive)
11,CN(C(=O)c1c[nH]c(=O)cc1C(F)(F)F)c1ccc(Cl)c(Cl)c1,-1.25% (inactive)
12,CCOC(=O)COc1cc2oc(=O)cc(C)c2cc1[N+](=O)[O-],1.36% (inactive)
13,COc1ccc2cc3cc(C(=O)NCC4COc5ccccc5O4)oc3nc2c1 (centres undefined),3.66% (inactive)
14,COc1cc(/C=C2\OC(=O)c3c(OC)cccc32)ccc1O,18.4% (inactive)
15,O=C(O)CCC(=O)N(Cc1cccnc1)Cc1cccc(F)c1,6.62% (inactive)
16,CCc1c(C)c2cc(Cl)c(O)c(CN(C)C)c2oc1=O,-5.92% (inactive)
17,CC(C)(C)NS(=O)(=O)c1ccc(CCC(=O)NCc2ccc3c(c2)OCO3)cc1,18.7% (inactive)
18,NS(=O)(=O)c1ccc(-c2ccc(/C=N/NC(=O)c3ccccc3O)o2)cc1,11.7% (inactive)
19,Cc1ccc(Cl)cc1N1CCN(C(CC(C)C)c2nnnn2CC2CCCO2)CC1 (centres undefined),-6.33% (inactive)
20,O=C(Nc1cc(S(=O)(=O)Nc2ccc(Cl)cc2)ccc1O)c1ccc(S(=O)(=O)N2CCCCCC2)cc1,0.01% (inactive)
21,CCOC(=O)CSc1ccc(S(=O)(=O)N2CCCC2)cc1[N+](=O)[O-],-0.65% (inactive)
22,COC(=O)CSC1=C(C#N)C(c2ccc(C(C)C)cc2)CC(=O)N1 (centres undefined),23.7% (active)
23,CCc1nn(C(C)C(=O)NCCc2ccc(OC)c(OC)c2)c(=O)c2cc3occc3n12 (centres undefined),10.4% (inactive)
24,O=C(NCc1cccs1)C1CCN(c2ccc(S(=O)(=O)N3CCOCC3)cc2Cl)CC1,-0.57% (inactive)

row,Structure (SMILES),inhibition
1,CC1CCCCN1S(=O)(=O)c1cnc(Cl)c(Br)c1 (centres undefined),-7.81% (inactive)
2,O=C1/C(=C/c2ccc(O)c([N+](=O)[O-])c2)SC(=S)N1Cc1ccccc1,10.2% (inactive)
3,COc1cc(/C=N/NC(=O)C2c3ccccc3Oc3ccccc32)ccc1O,3.49% (inactive)
4,C/C=C/C(=O)N1CC2(CC(c3cccc(NC(=O)CC(c4ccccc4)c4ccccc4)c3)=NO2)C[C@H]1C(N)=O (some centres undefined),12.4% (inactive)
5,NC(=O)CN1C(=O)C2CCCCN2C(=O)c2ccccc21 (centres undefined),-4.54% (inactive)
6,CCOC(=O)c1cc(C)sc1/N=C/C1C(=O)CC(C)(C)CC1=O,1.61% (inactive)
7,COc1cc(/C=N/Nc2nc3ccccc3s2)cc([N+](=O)[O-])c1O,32.1% (inactive)
8,O=C(CCC1N=C2c3ccccc3N=C(SCc3ccc(Cl)cc3)N2C1=O)NCc1ccco1 (centres undefined),11.4% (inactive)
9,Cc1cnc(C(=O)Nc2ccccc2F)cn1,0.48% (inactive)
10,CNC(=O)c1cc2c(ccc3ccccc32)o1,3.24% (inactive)
11,CCOC(=O)c1cnc(Nc2nc3ccccc3o2)nc1C,0.38% (inactive)
12,O=C(NNc1c(Cl)cc(Cl)cc1Cl)c1cccc([N+](=O)[O-])c1,0.41% (inactive)
13,C=CCn1c(=O)/c(=C/c2ccc(Cl)cc2)s/c1=C(/C#N)c1nnc2n1CCCCC2,21.5% (inactive)
14,O=C(COc1ccc(Br)cc1)N1CCOCC1,-2.69% (inactive)
15,Cc1ccc(C)c(NC(=O)c2ccc3c(c2)N(Cc2ccc(F)cc2)C(=O)CS3=O)c1 (centres undefined),-7.55% (inactive)
16,COc1ccc(NC(=S)N2CCN(C(=O)C3CCCO3)CC2)c(OC)c1 (centres undefined),1.1% (inactive)
17,Cn1c(C(=O)N2CCCC(C(=O)NCc3ccc4c(c3)OCO4)C2)cc2sccc21 (centres undefined),5.35% (inactive)
18,CCCCc1ccc(NC(=O)COc2ccc(C(=O)Nc3ccccc3C)cc2)cc1,-2.91% (inactive)
19,NC(=O)c1ccc(-n2nnnc2SCC(=O)Nc2ccc(N3CCOCC3)c(Cl)c2)cc1,-2.55% (inactive)
20,COc1ccc(C=O)cc1OS(=O)(=O)c1ccc(NC(C)=O)cc1,4.39% (inactive)
21,O=C(O)CCc1ccc(-c2ccccc2)n1NC(=O)c1cccs1,6.72% (inactive)
22,CC1(C)Oc2ccc3ccc(=O)oc3c2/C(=C/N)C1=O,8.41% (inactive)
23,CCCc1nc2ccccc2c(=O)n1/N=C/c1ccc(O)cc1,-1.67% (inactive)
24,CC(Sc1nc(N)cc(=O)[nH]1)C(=O)Nc1cccc(Cl)c1 (centres undefined),14.1% (inactive)

row,Structure (SMILES),inhibition
1,O=C(CSc1nc2ccccc2n1CC(=O)N1CCOCC1)N1CCCC1,1.43% (inactive)
2,Cc1ccccc1OCCCC(=O)Nc1ccccc1C(F)(F)F,-2.79% (inactive)
3,Cc1ccc2nc(N=C(N)N)nc(C)c2c1,10.4% (inactive)
4,Cc1oc2c(CN3CCOCC3)c(O)ccc2c(=O)c1-c1ccc(Cl)cc1,7.87% (inactive)
5,CC1=NN(c2nc(-c3ccc(C)cc3)cs2)C(=O)C1N=Nc1cccc(O)c1 (centres undefined),6.79% (inactive)
6,Cc1cc(C)nc(N/N=C/c2ccccc2OCc2ccc(Br)cc2)n1,1.44% (inactive)
7,CCCn1cc(S(=O)(=O)CC(=O)Nc2ccc(OC)cc2OC)c2ccccc21,-0.94% (inactive)
8,COc1cccc(/C=N/n2c(-c3cccs3)n[nH]c2=S)c1,4.5% (inactive)
9,O=C(O)c1ccc2c(c1)C1C=CCC1C(c1ccncc1)N2 (centres undefined),9.23% (inactive)
10,COc1ccc(/C=N/NC(=O)c2ccccc2O)cc1Cn1cc([N+](=O)[O-])cn1,5.5% (inactive)
11,CCC(CC)c1nnc(NC(=O)c2ccc3ccccc3n2)s1,44% (inactive)
12,CC(=O)Nc1ccc(/C=N/NC(=O)c2cc3cc(C)ccc3nc2C)cc1,2.63% (inactive)
13,COc1ccc(N(CC(=O)Nc2ccccc2C(=O)O)S(=O)(=O)c2ccc(C)c([N+](=O)[O-])c2)cc1,6.07% (inactive)
14,CC(C)(C)C(=O)Nc1ccc(S(=O)(=O)Nc2ccccn2)cc1,4.68% (inactive)
15,O=C(COC(=O)Cc1ccc(S(=O)(=O)N2CCOCC2)s1)NCCc1ccccc1,5.27% (inactive)
16,O=C(C1CCCCN1S(=O)(=O)c1ccccc1[N+](=O)[O-])N1CCCC1 (centres undefined),-3.36% (inactive)
17,CC(=O)Nc1ccc(S(=O)(=O)N2CCN(CC(O)COc3ccc4ccccc4c3)CC2)cc1 (centres undefined),8.01% (inactive)
18,CCc1nnc(NS(=O)(=O)c2ccc(NC(=S)NC(=O)c3ccncc3)cc2)s1,4.45% (inactive)
19,COC(=O)C1=C(Nc2ccc(C)cc2)C=C(C)C(C(=O)OC)C1c1ccc(OC)cc1 (centres undefined),-4% (inactive)
20,COc1cccc(NS(=O)(=O)c2ccc(OC)c(OC)c2)c1,8.68% (inactive)
21,CCC(C)[C@H](NC(=O)Nc1ccc(C(C)=O)cc1)C(=O)OC (some centres undefined),-5.32% (inactive)
22,Nc1nc(CSc2ncccn2)nc(Nc2ccccc2)n1,-3.84% (inactive)
